# In ChEMBL document CHEMBL3433997, “St. Jude Leishmania screening dataset” (2016):
# What was measured:
# Assay type in all cases: functional
# [1] = target: Solute carrier family 2, facilitated glucose transporter member 1 (Homo sapiens) (UniProt P11166); test: ST_JUDE_LEISH: Cytotoxicity at 2uM final concentration against transgenic Leishmania Mexicana promastigotes LmGLUT1 that are glucose transport deficient and complemented with the human glucose transporter GLUT1. Activity is measured by DNA content using SYBR green in vitro
# Solute carrier family 2, facilitated glucose transporter member 1 (Homo sapiens), sequence (P11166 whole entry): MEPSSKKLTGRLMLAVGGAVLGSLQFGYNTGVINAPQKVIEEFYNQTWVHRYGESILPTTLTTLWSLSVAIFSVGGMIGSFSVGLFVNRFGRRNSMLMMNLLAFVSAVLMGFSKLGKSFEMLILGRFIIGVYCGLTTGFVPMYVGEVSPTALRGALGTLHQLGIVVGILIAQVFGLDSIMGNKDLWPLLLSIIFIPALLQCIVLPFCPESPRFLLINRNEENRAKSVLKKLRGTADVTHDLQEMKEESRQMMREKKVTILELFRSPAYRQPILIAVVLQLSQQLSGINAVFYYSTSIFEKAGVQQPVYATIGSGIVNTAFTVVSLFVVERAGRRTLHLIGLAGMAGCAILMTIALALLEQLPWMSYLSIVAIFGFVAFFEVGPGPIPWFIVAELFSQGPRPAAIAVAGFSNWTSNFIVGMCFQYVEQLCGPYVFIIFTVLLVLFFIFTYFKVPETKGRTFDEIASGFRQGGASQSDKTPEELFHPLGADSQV
# [2] = target: Hexose transporter 1 (Plasmodium falciparum) (UniProt O97467); test: ST_JUDE_LEISH: Cytotoxicity at 2uM final concentration against transgenic Leishmania Mexicana promastigotes LmPfHT that are glucose transport deficient and complemented with the Plasmodium falciparum hexose transporter. Activity is measured by DNA content using SYBR green in vitro
# [3] = target: Glucose transporter (Leishmania mexicana) (UniProt O61059); test: ST_JUDE_LEISH: Cytotoxicity at 2uM final concentration against transgenic Leishmania Mexicana promastigotes LmGT2 that are glucose transport deficient and complemented with the L. Mexicana glucose transporter 2. Activity is measured by DNA content using SYBR green in vitro
SMILES,inhibition [1] [%],inhibition [2] [%],inhibition [3] [%]
CCNc1cc(C(=O)N[C@@H](Cc2ccccc2)[C@H](O)CNCCc2cccc3ccccc23)cc(N2CCCC2=O)c1,-0.63,-0.02,-1.96
COc1ccc(Nc2ncc3c(-c4cccc(NC(=O)Cc5ccc(F)cc5)c4)c[nH]c3n2)cc1OC,2.27,2.59,2.37
COc1cc2nc(NCC3CCCCC3)nc(NCc3ccccc3)c2cc1OC,3.26,4.81,0.32
Cc1cc(NC(=O)Nc2ccc3ncccc3c2)c2ccccc2n1,4.47,3.97,1.94
Oc1ccc2ccccc2c1CNCCC1CCCCC1,0.07,0.52,1.73
N=c1ccn(CC(=NO)c2ccc(Cl)c(Cl)c2)cc1,0.09,2.8,0.32
COc1ccc(NC(=O)c2cccc(Br)c2)cc1N1CCN(CCCCCCCN2CCN(c3cc(NC(=O)c4cccc(Br)c4)ccc3OC)CC2)CC1,3.47,2.27,0.78
COc1ccc2sc(CNCCCNc3cc(=O)c4ccccc4[nH]3)c(Cl)c2c1,3.04,3.59,4.49
O=C(NC1CCN(Cc2cccc(C(F)(F)F)c2)CC1)c1ccc(-c2cccc(Cl)c2)s1,3.3,2.49,5.19
N=C(N)c1ccc(-c2cc(-c3cccc(C(=N)N)c3)on2)cc1,3.39,0.98,2.32
CC(CCNc1c2ccccc2nc2ccccc12)N1CCN(C)CC1 (stereo not drawn),30.8,29.1,20.8
Cc1sc(CNCCCNc2cc(=O)c3ccccc3[nH]2)c(C(F)(F)F)c1C,-2.84,-0.65,-0.52
O=C(/C=C/c1ccc(-c2nc3cc(F)c(F)cc3[nH]2)cc1)NCc1ccc(Cl)c(Cl)c1,4.53,4.32,1.96
CC(CCc1ccc(OCc2ccccc2)cc1)NCC(O)c1ccccc1 (stereo not drawn),-1.32,0.43,-0.69
COc1ccc(Br)cc1/C=C/C(=O)Nc1ccc(C2CCN(C)CC2)cc1,3.58,3.16,4.19
CCN(CC)/C(=N/C(=N)Nc1ccc(Cl)cc1)NCCCCCCCCN/C(=N\C(=N)Nc1ccc(Cl)cc1)N(CC)CC,0.33,-0.74,-0.07
CN1CCc2cc(CN3CC4(C)CC3CC(C)(C)C4)c(O)cc2C(c2ccccc2)C1 (stereo not drawn),0.04,-0.55,-0.09
COc1ccc2nccc(NC(=O)N3CCC(NCCOc4cc(F)cc(F)c4)CC3)c2n1,8.02,12.1,-0.77

SMILES,inhibition [1] [%],inhibition [2] [%],inhibition [3] [%]
Cc1cc(OCCCNC(=N)c2ccc3ccccc3c2)c(C(C)C)cc1Cl,2.28,2.39,-0.77
COc1ccc(CC(=O)NC(CCCN2CCC(c3ccccc3)CC2)c2ccc(Cl)c(Cl)c2)cc1OC (stereo not drawn),1.29,2.2,0.22
CCN(CC)CCCNc1cc[n+]([O-])c2cc3ccccc3cc12,-0.82,-2.45,-1.63
O=C(Nc1cccc(-c2ccc(-c3nc4cc(F)ccc4[nH]3)cc2)c1)c1csnn1,12.4,11.9,11.1
O=C(COc1ccc(C(=O)c2ccccc2)cc1)Nc1nccs1,0.24,0.43,-3.28
O=C(NC1CCN(c2ccnc3cc(Cl)ccc23)C1)c1cccc(F)c1 (stereo not drawn),0.95,1.46,1.42
CCOC(=O)c1c(SCc2cccc(F)c2F)[nH]c2ccccc2c1=O,0.37,-0.99,1.97
COc1ccc(Nc2ncc3c(-c4cccc(NC(=O)CC(C)C)c4)c[nH]c3n2)cc1OC,7.31,8.48,6.64
Cc1ccc(C(=O)N2CCN(Cc3nccs3)CC2)cc1,1.23,-0.14,-0.27
O=C(Cc1c[nH]cn1)Nc1ccc(-c2cccc(-c3nc4cc(C(F)(F)F)ccc4[nH]3)c2)cc1,-0.04,0.42,1.12
CC(C)C1=C[C@H]2C[C@]3(C4OCCO4)[C@@H]4CC[C@@H](C)[C@H]4C[C@@]2(C(=O)OCC2COCO2)[C@]13C(=O)OC(c1ccccc1)c1ccccc1 (stereo partly drawn),-1.18,-2.48,-1.79
COc1cc(OC)nc(-c2cccc(NC(=O)c3ccc4c(=O)n(CCN5CCCCC5)cnc4c3)c2)n1,11.9,9.45,7.35
CC[C@H](NC(=O)c1c(CN2CCC(N3CCCCC3)CC2)c(-c2ccccc2)nc2c(Cl)c(O)ccc12)c1ccccc1,7.43,6.81,6.04
CN(C)Cc1c(O)ccc2[nH]c(-c3ccc(OC(F)(F)F)cc3)nc12,3.92,3.22,2.9
Cc1cc(N2CCC(NS(=O)(=O)c3cccc4cccnc34)CC2)nc(Nc2cccc(C#N)c2)n1,51.5,54.4,44.4
CCCC(=O)Nc1ccc(OCCCCN(CC(C)(C)C)c2ccc(C#N)c(C(F)(F)F)c2)cc1,1.48,1.02,0.8
O=C(N1CCN(c2ccnc3cc4c(cc23)N(Cc2ccccc2)CC4)CC1)C(F)(F)F,2.23,3.24,4.39
COc1ccc(-c2nc(NC(=O)CS(=O)(=O)c3ccc(F)cc3)sc2C)cc1,8.03,4.52,2.47
